For some assays here: Results with a measured potency or affinity are listed apart.

Common to all, as to parameters: scale not given: direction of the effect not stated beside the values
Test [1] addresses Protein translocase subunit SecA (Escherichia coli (strain K12)) (UniProt P10408). The test can be described thus: Assay to Identify E. coli SecA ATPase Inhibitors. The note with it: 30 µM. Type of test: functional.
Test [2] addresses T1, Ubiquitin-activating enzyme e1, putative (Leishmania donovani (strain BPK282A1)) (UniProt E9BSI1).
T1 sequence (whole entry): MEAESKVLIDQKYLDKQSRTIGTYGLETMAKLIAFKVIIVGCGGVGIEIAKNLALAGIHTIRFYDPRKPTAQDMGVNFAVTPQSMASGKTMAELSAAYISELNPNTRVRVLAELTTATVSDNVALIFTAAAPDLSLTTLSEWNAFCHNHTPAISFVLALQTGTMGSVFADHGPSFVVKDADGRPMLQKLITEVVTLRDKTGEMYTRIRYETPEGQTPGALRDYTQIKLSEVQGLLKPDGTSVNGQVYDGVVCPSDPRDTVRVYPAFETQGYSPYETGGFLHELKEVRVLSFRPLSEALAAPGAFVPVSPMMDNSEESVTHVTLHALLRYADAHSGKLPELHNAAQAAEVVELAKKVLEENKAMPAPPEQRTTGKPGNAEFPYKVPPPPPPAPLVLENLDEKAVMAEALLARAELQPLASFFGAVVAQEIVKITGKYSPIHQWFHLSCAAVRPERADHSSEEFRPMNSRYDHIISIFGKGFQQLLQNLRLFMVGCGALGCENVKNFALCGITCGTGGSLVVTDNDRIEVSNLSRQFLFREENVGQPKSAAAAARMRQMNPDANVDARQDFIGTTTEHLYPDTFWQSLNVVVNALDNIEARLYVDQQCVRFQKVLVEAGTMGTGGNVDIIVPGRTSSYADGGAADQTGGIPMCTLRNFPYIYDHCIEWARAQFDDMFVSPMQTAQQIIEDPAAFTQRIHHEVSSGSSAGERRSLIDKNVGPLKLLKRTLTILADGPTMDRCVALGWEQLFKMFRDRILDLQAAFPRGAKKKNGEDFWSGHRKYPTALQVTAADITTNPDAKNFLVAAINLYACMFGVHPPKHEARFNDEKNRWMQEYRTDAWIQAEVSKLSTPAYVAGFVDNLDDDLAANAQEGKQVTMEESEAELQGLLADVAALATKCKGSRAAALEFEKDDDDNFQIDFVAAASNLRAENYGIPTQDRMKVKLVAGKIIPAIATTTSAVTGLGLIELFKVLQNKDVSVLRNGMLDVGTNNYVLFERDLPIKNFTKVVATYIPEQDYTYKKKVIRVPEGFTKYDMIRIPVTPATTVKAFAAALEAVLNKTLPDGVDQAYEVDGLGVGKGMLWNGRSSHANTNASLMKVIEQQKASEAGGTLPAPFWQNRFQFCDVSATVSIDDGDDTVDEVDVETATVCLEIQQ
Briefly: Leishmania donovani Ubiquitin Activating Enzyme (LdE1). Type of test: functional. The note with it: 30 µM.

Test [3] addresses AMP-activated protein kinase, AMPK (Homo sapiens) (UniProt P54646+O43741+P54619+Q9UGJ0+Q9Y478+Q13131+Q9UGI9). The test can be described thus: AMP-dependent Kinase enzyme assay. An in vitro enzyme assay that detects ADP turnover that is directly proportional to AMPK activity. This uses naive AMPK that is activated during the assay with MK-8722. Type of test: functional. The note with it: 30 µM.

The target of test [4] is Sialic acid-binding Ig-like lectin 9 (Homo sapiens) (UniProt Q9Y336). Briefly: Hs-Siglec9 ALPHAscreen SOP 20170721. The note with it: 10 µM. (In general: Bead proximity is the source of the signal in Alpha formats.)
Sequence of Sialic acid-binding Ig-like lectin 9 (Homo sapiens) (Q9Y336 whole entry): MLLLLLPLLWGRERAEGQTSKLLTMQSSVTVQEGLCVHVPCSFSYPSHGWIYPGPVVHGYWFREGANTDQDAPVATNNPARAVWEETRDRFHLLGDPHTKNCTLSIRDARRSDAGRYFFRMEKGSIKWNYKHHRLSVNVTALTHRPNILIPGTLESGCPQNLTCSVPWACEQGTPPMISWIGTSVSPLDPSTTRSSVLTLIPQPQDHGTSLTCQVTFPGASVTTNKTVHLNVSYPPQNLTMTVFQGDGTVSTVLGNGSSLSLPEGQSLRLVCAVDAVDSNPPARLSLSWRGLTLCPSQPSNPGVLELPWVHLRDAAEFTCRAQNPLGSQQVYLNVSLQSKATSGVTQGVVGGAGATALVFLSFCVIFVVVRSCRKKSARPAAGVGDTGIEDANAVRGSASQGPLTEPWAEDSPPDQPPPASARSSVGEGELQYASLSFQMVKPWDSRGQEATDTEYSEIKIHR
In another test the test system is Trypanosoma cruzi. Briefly: Trypanosoma cruzi phosphomannomutase and mannose-1-phosphate guanylyltransferase assay. Type of test: functional. The note with it: 10 µM.
Test [5] addresses T2, Arginase-2, mitochondrial (Homo sapiens) (UniProt P78540).
T2 sequence (whole entry): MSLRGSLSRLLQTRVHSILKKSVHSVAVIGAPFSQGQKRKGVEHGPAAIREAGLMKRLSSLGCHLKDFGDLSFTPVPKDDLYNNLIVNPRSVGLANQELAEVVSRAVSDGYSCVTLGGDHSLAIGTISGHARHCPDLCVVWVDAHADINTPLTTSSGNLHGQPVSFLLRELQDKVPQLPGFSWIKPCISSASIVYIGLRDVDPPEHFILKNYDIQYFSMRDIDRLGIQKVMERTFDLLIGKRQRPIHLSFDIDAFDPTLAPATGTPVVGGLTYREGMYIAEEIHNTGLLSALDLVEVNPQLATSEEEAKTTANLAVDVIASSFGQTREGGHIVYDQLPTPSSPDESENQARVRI
Briefly: in vitro enzyme assay to detect the production of urea directly proportional to the activity of Arginase II. Further: in the data most compounds retested in dose-response had high values. Type of test: functional. The note with it: 33.3 µM.

The target in test [6] is T3, Proteasome subunit beta (Trypanosoma cruzi) (UniProt O96673).
T3 sequence (whole entry): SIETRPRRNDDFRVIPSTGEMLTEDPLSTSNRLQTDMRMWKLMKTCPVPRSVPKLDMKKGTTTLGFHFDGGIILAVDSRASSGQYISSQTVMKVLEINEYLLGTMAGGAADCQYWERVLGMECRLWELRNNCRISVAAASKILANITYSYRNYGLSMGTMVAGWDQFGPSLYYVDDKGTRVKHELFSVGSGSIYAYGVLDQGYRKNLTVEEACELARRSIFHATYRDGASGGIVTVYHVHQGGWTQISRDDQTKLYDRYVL
Briefly: Trypanosoma cruzi proteasome chymotrypsin-like activity (TcProtChymo) assay. Further: in the data most compounds retested in dose-response had high values. Type of test: functional. The note with it: 9.37 µM.

The species named for another test is Homo sapiens. The test can be described thus: To identify inhibition of the IFN signalling (Jak-Stat) pathway via expression of an eGFP reporter gene under the control of an IFN-stimulated response element (ISRE) containing MxA promoter. Type of test: functional. The note with it: 30 µM.
The target in test [7] is T4, Tyrosyl-tRNA synthetase, putative (Trypanosoma cruzi (strain CL Brener)) (UniProt Q4DSP6).
T4 sequence (whole entry): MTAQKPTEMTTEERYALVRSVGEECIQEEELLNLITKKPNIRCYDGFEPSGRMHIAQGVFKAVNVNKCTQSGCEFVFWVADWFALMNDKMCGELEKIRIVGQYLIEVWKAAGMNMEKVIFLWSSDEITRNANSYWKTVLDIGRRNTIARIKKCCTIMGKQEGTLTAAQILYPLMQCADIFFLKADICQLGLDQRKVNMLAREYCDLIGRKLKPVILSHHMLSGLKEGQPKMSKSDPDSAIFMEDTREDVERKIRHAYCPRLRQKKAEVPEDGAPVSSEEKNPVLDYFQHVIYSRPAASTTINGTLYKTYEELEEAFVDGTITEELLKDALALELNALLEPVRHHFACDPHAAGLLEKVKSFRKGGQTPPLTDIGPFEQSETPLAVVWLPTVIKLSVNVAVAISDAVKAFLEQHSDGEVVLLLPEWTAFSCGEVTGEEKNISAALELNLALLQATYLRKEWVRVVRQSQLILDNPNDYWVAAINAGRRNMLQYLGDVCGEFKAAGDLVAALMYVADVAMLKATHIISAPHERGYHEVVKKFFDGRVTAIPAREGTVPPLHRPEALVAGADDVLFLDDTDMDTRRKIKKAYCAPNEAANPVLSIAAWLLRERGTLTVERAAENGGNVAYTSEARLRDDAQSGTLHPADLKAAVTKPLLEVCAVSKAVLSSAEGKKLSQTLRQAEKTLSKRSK
Briefly: Trypanosoma cruzi tyrosyl tRNA synthetase (TcYRS) _High Tyrosine SOP. Further: in the data most compounds retested in dose-response had high values. Type of test: functional. The note with it: 30 µM.

For test [8], the target named is T4, Tyrosyl-tRNA synthetase, putative (Trypanosoma cruzi (strain CL Brener)). The test can be described thus: Trypanosoma cruzi tyrosyl tRNA synthetase (TcYRS) SOP. Type of test: functional. The note with it: 30 µM.
Test [9] has as its target Chromo domain-containing protein 1 (Saccharomyces cerevisiae (strain ATCC 204508 / S288c) (Baker's yeast)) (UniProt P32657). The test can be described thus: ScCHD-1 Enzyme Inhibition Assay. Further: in the data most compounds retested in dose-response had high values. Type of test: functional. The note with it: 30 µM.

Sequence of Chromo domain-containing protein 1 (Saccharomyces cerevisiae (strain ATCC 204508 / S288c) (Baker's yeast)) (P32657 whole entry, the tested form may be a part): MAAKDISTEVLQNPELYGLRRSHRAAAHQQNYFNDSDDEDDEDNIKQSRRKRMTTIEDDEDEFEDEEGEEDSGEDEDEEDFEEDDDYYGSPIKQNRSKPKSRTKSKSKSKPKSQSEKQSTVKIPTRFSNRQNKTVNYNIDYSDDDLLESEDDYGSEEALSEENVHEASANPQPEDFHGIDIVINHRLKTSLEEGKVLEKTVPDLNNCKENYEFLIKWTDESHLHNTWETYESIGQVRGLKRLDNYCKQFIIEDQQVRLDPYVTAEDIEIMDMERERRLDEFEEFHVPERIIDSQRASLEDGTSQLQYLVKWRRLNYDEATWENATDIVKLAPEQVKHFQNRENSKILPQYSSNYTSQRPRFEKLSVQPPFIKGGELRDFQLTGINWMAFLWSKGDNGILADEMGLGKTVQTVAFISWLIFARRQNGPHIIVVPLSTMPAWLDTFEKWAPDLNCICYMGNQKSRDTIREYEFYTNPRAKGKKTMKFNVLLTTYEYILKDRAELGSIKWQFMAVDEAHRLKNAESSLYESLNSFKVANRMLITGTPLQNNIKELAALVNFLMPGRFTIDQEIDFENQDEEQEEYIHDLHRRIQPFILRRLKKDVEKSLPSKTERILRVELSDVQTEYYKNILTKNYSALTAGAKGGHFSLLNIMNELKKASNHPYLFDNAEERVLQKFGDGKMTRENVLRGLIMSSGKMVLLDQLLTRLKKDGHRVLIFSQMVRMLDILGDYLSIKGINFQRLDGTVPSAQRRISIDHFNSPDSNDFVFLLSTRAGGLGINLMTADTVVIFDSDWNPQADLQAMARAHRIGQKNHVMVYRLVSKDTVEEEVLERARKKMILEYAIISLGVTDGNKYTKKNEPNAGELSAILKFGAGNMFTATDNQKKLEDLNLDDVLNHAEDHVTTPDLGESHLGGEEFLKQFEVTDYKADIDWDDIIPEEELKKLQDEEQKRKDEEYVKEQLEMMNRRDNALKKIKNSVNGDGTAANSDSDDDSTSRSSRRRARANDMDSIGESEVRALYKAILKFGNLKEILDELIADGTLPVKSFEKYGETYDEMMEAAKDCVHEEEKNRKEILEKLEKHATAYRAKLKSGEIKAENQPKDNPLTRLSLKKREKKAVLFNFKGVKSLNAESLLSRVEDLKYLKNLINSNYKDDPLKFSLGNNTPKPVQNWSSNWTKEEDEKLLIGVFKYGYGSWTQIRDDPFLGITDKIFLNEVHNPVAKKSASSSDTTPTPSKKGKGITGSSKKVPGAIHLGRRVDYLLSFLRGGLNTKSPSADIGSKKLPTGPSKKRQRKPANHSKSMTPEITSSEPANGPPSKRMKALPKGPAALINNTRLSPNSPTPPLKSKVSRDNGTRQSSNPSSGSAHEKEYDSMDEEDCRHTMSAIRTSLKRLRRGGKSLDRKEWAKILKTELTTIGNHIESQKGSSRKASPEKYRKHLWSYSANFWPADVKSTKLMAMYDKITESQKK
Sequence of Protein translocase subunit SecA (Escherichia coli (strain K12)) (P10408 whole entry): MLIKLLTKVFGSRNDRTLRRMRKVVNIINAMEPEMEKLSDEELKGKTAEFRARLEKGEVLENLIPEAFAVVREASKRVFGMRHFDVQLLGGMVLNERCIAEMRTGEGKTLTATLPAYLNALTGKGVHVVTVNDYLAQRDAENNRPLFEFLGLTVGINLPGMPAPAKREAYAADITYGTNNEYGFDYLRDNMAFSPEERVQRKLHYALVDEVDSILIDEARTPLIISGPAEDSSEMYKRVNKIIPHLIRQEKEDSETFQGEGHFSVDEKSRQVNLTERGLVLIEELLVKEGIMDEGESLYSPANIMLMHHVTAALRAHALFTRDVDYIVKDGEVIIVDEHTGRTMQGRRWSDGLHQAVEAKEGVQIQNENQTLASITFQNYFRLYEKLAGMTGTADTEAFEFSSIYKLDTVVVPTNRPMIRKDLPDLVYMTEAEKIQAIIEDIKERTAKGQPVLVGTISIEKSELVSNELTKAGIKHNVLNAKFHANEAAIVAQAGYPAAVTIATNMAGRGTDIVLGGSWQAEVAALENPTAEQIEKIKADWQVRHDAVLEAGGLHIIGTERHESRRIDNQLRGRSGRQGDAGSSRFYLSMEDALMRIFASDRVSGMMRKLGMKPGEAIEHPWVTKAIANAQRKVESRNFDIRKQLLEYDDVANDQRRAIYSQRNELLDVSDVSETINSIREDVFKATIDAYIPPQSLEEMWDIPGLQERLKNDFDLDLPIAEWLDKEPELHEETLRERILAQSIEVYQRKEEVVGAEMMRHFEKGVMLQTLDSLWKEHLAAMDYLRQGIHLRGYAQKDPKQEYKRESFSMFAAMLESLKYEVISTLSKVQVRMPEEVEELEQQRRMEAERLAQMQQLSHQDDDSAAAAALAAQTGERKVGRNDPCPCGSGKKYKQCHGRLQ

With `COc1ccc(-n2nnc(C(=O)NC(C)C)c2C2CC2)cc1`, the Percent Effect in test [1] was -1.4%; in [2] it was 1.39%; in test [3], -9.18%; in [4] it was 9.95%; in the test with Trypanosoma cruzi, 4.96%; in test [5], 15%. Further, the Percent Effect in test [6] was 4.21%; in the test filed under Homo sapiens, 9.68%; in [7] it was 0%; in test [8], 0%; in test [9] it was -0.372%.

With `O=C(C[C@@H]1COC[C@H]2CN(Cc3ccncc3)C[C@@H]12)N1CCOCC1`, the Percent Effect in test [1] is -1.31%; in [2], 12%; in test [3] it was -1.49%; in [4] it was 2.73%; with Trypanosoma cruzi it was -6.88%; in test [5], -17.4%. The Percent Effect in [6] was 10.5%; in the test filed under Homo sapiens, -2.62%; in test [7] it was 0%; in test [8] it was 2.56%; in test [9], -5.74%.

On to `COc1ccc2c(O)c(NC(=O)NCC3CC3)cnc2c1`, for which the Percent Effect is 1.05% in test [1]; 14.9% in [2]; 9.57% in test [3]; -7.59% in test [4]; -1.38% in the test on Trypanosoma cruzi; -4.87% in test [5]. Moreover, the Percent Effect in test [6] was 14.7%; in the test listed under Homo sapiens it was 7.86%; in test [7], 2.15%; in [8], 9.09%; in [9], -11.6%.

For the molecule `COc1c(C2CCCN2C(=O)Cc2c(C)noc2C)c(C)nn1C` (stereo not given), the Percent Effect in [1] is -4.91%; in test [2], 15.2%; in test [3], -0.162%; in test [4], 8.65%; in the test with Trypanosoma cruzi, 0.661%; in [5] it was 0.38%. Moreover, the Percent Effect in test [6] is 0.0819%; in the test listed under Homo sapiens, -12.4%; in [7], 7.39%; in [8], 16.5%; in test [9], -6.93%.

In the case of `COCCN1C(=O)CC(N2CCN(c3ccc(F)cc3)CC2)C1=O` (stereo not given), the Percent Effect in [1] was 0.82%; in test [2], 10.5%; in [3], 2.05%; in [4] it was -7.33%; with Trypanosoma cruzi it was -0.0974%; in test [5] it was -1.18%. Further, the Percent Effect in test [6] is 10.3%; in the test filed under Homo sapiens, 14.5%; in test [7], -3.19%; in test [8], 5.2%; in test [9] it was -4.78%.

Take `CN(C)S(=O)(=O)N1C[C@@H]2CC[C@H](C1)N(Cc1ccc3nsnc3c1)C2`: the Percent Effect in test [1] is -6.44%; in test [2] it was 9.72%; in [3] it was -22.2%; in [4], 43.5%; in the test on Trypanosoma cruzi, 3.21%; in test [5], 21.2%. The Percent Effect in [6] was 4.04%; in the test filed under Homo sapiens, 4.28%; in [7], 2.1%; in test [8], 12.8%; in test [9], -5.13%.

For the molecule `CN1CCCC(Cc2cncc(C(=O)NCC3CC3)c2)C1` (stereo not given), the Percent Effect was -4.88% in test [1]; 1.35% in [2]; 8.98% in test [3]; 0.654% in test [4]; 0.79% in the test on Trypanosoma cruzi; -2.09% in [5]. The Percent Effect in [6] is 4.68%; in the test listed under Homo sapiens, 7.04%; in test [7], 5.38%; in [8] it was 11.7%; in test [9], -7.98%.

Regarding `O=C(CCc1ccccn1)N1CCN(C(=O)CC2CCCCC2)CC1`, the Percent Effect in test [1] is -6.55%; in test [2], 15.6%; in test [3], -6.12%; in test [4] it was -12.3%; with Trypanosoma cruzi, 4.41%; in [5], -5.68%. The Percent Effect in [6] is 10.9%; in the test filed under Homo sapiens, 4.51%; in test [7], 5.71%; in test [8] it was 18.8%; in test [9], -18.5%.

As for `O=S1(=O)N=C(SCc2ccc(Cl)cc2)Nc2ccc(F)cc21`, the Percent Effect in test [1] is -2.41%; in test [2], -7.79%; in [3], -5.17%; in test [4], -2.88%; with Trypanosoma cruzi, -1.08%; in test [5] it was 1.94%. Further, the Percent Effect is 13.8% in [6]; 21.9% in the test listed under Homo sapiens; -6.35% in test [7]; -8.97% in [8]; -10.5% in test [9].

Turning to `COCCOc1ncccc1C(=O)Nc1ccc(-n2cncn2)c(F)c1`, the Percent Effect is -2.86% in [1]; 10.5% in [2]; 0.415% in [3]; 9.57% in test [4]; 0% in the test on Trypanosoma cruzi; 0% in [5]. In addition, the Percent Effect was 17.5% in [6]; -26.4% in the test listed under Homo sapiens; 7.35% in [7]; 12.2% in test [8]; -9.99% in test [9].

The values above are taken from ChEMBL document CHEMBL3988442, “University of Dundee, Small-Polar-MMV Screening Library” (2021).
